aSyn 5UTR act = Activators working through SNCA 5'UTR binding (MLPCN); alpha-synuclein 5'UTR reporter, activators screen; activity score, % (tested at 7.5 µM), hits read low; 300,000 tested, 7.1% active; in the data active = activity score below about -60%
Starred values were filed as active, the others as inactive. These entries were drawn from the full list.

COc1cc(OC)c(C(=O)O/N=C(\N)c2cccc(C)c2)cc1OC was read as aSyn 5UTR act -67*.
`COc1ccccc1C(=O)NNC(=O)c1ccc(Cl)cc1` gave aSyn 5UTR act -70*.
For COC(=O)C(=Cc1ccccc1[N+](=O)[O-])C(=O)OC the results were aSyn 5UTR act -240*.
Screening N=c1ccn2c(n1)OC1C(O)C(CO)OC12 (stereo not given) returned aSyn 5UTR act 112.
Screening COc1ccc(-n2cnc3cc(NCc4cccs4)ccc32)cc1 returned aSyn 5UTR act -69*.
CCN(CC)CCn1c(=N)n(CC(=O)c2ccc(C)cc2)c2ccccc21 was read as aSyn 5UTR act -125*.
O=C(N/N=C(\c1ccccc1)c1ccccn1)c1ccccc1Cl was read as aSyn 5UTR act 68.
For CC(C)(O)C#Cc1ccc(C(=O)NCc2ccccc2F)cc1 the results were aSyn 5UTR act -66*.
`COc1cc2nc(Nc3ccc(C)c(Cl)c3)nc(N)c2cc1OC` gave aSyn 5UTR act 99.
`COc1ccc(/C(N)=N/OC(=O)CCc2ccccc2)cc1` gave aSyn 5UTR act -100*.
For Cc1oc(-c2ccc3c(c2)OCCO3)cc1C(=O)NCC(=O)O the results were aSyn 5UTR act -126*.
Cc1nn(-c2ccccc2)c(Cl)c1/C=N/NC(=O)c1[nH]ncc1Br was read as aSyn 5UTR act -67*.
CC1CCN(c2ccc(-c3cccc(NC(=O)C(F)(F)F)c3)nn2)CC1 was read as aSyn 5UTR act 103.
`Cc1c(C(=O)Nc2ccccc2)sc2nc(-c3ccccc3)cn12` gave aSyn 5UTR act -160*.
Screening Cc1cc(C(=O)CSc2ccc(Cl)cc2)cc(C)c1OC(=S)N(C)C returned aSyn 5UTR act -179*.
For COc1ccc2cc(C(=O)/C=C/c3cc(OC)c(OC)c(OC)c3)ccc2c1 the results were aSyn 5UTR act -62*.
Screening Clc1ccccc1/C=C/c1nc(-c2ccccn2)no1 returned aSyn 5UTR act 104.
Screening CCN1/C(=C/c2ccc3cccc(C)c3[n+]2CC)Sc2ccccc21 returned aSyn 5UTR act -134*.
COc1cc(/C=N/O)ccc1OCc1ccc(C(=O)O)cc1 was read as aSyn 5UTR act 116.
For COc1ccc(Nc2cc(Nc3cccc(OC)c3)ncn2)cc1 the results were aSyn 5UTR act -80*.
Screening Cn1cccc1/C=C1\SC(=Nc2cccc(O)c2)NC1=O returned aSyn 5UTR act -241*.
`COc1cccc(Nc2cc(C)c3ccccc3n2)c1` gave aSyn 5UTR act -63*.
`CSc1nc(N)nc(SCC(=O)c2ccc(C)cc2)c1C#N` gave aSyn 5UTR act -113*.
`COc1cccc(NC(=O)c2nn(C)cc2Br)c1` gave aSyn 5UTR act -105*.
Screening Cc1cccc(NC(=O)c2onc3c2CCCC3)c1C returned aSyn 5UTR act -162*.
`Cc1ccc(Nc2nc(NCc3ccco3)c3ccccc3n2)cc1` gave aSyn 5UTR act -139*.
For O=C(O)C(=O)/C(=C\c1ccccc1)c1ccc2ccccc2n1 the results were aSyn 5UTR act -90*.
For Cc1ccc(NC(=O)N2C(=O)C3(OCCO3)c3ccccc32)cc1 the results were aSyn 5UTR act -165*.
Screening COc1ccc(NC(=O)c2ccc3nccnc3c2)cc1 returned aSyn 5UTR act -102*.
`Cc1ccc(N=Nc2c(C)[nH]n(-c3ccccc3)c2=O)c(C)c1` gave aSyn 5UTR act -78*.
`Clc1nc(-c2cccnc2)nc2scc(-c3ccccc3)c12` gave aSyn 5UTR act -134*.
Screening C=CCOc1ccc(NC(=O)C(=O)NCCCn2ccnc2)cc1 returned aSyn 5UTR act 51.
For O=C(Nc1ccc(S(=O)(=O)NCc2ccco2)cc1)c1ccc2ccccc2n1 the results were aSyn 5UTR act -66*.
COc1ccc(C(C#N)N2N=C(c3ccccc3)CC2c2ccccc2)cc1OC (stereo not given) was read as aSyn 5UTR act -182*.
`COc1ccccc1NS(=O)(=O)c1ccc(-c2cc(C)no2)s1` gave aSyn 5UTR act -102*.
For COc1ccc(-n2cc(-c3ccc(Br)cc3)[nH]c2=S)cc1 the results were aSyn 5UTR act -138*.
Cc1occc1C(=O)NNC(=S)Nc1ccccc1C(F)(F)F was read as aSyn 5UTR act -86*.
CN(C)C(=O)c1cc(C(=O)c2ccc(C(F)(F)F)cc2F)c[nH]1 was read as aSyn 5UTR act -68*.
Screening O=C(c1cnn(-c2cccc(F)c2)c1)c1ccccc1O returned aSyn 5UTR act -194*.
`CCN(CC)c1ccc(NC(=O)Nc2ccccc2)cc1` gave aSyn 5UTR act -137*.
For COC(=O)c1ccc(NC(=O)c2ccc(OC(C)=O)c(OC)c2)cc1 the results were aSyn 5UTR act -148*.
For COc1ccc2cnn(-c3ccc(OC(F)(F)F)cc3)c(=O)c2c1OC the results were aSyn 5UTR act -90*.
O=C(Nc1ccc(-c2nc3ncccc3o2)cc1)c1ccc(Br)o1 was read as aSyn 5UTR act -103*.
Screening O=C(N/N=C\C=C\c1ccco1)c1cc(-c2ccc3ccccc3c2)n[nH]1 returned aSyn 5UTR act -146*.
CN=c1scc(-c2ccco2)n1/N=C/c1ccc(O)c(O)c1 was read as aSyn 5UTR act -242*.
ClC(=C\c1ccccc1)/C=N/N1CCN(c2ccccn2)CC1 was read as aSyn 5UTR act -222*.
N=c1oc2ccccc2cc1C(=O)Nc1ccc(F)cc1 was read as aSyn 5UTR act -154*.
CC(C)(C)Cc1nnc(NC(=O)c2ccc([N+](=O)[O-])cc2)s1 was read as aSyn 5UTR act -77*.
For CN(C)c1ccc(/C=N\NC(=O)c2cccc3cc[nH]c23)cc1 the results were aSyn 5UTR act -69*.
CCOc1ccc(OCc2ccc(C(=O)N/N=C(\C)c3ccccn3)cc2)cc1 was read as aSyn 5UTR act 64.
O=C(CSc1nnc(SCc2ccc(Cl)cc2)s1)N/N=C/c1c(Cl)cccc1Cl was read as aSyn 5UTR act -69*.
For Cc1onc(-c2c(Cl)cccc2Cl)c1C(=O)N/N=C(\N)COc1ccc(Cl)cc1 the results were aSyn 5UTR act 89.
For NNC(=O)c1cccc(COc2ccc3c(c2)CCC3)c1 the results were aSyn 5UTR act 71.
Screening C=CCNc1oc(-c2ccc(OC)cc2)nc1C#N returned aSyn 5UTR act -135*.
Screening CCN(CC)c1ccc(/C=N/n2c(-c3ccccc3Br)n[nH]c2=S)cc1 returned aSyn 5UTR act 78.
Screening COc1ccc(N(Cc2cc3cc(OC)ccc3[nH]c2=O)S(=O)(=O)c2ccc(NC(C)=O)cc2)cc1 returned aSyn 5UTR act 93.
`O=C(Nc1cccnc1Cl)c1cc(-c2ccc(F)cc2)on1` gave aSyn 5UTR act -74*.
`Clc1ccc(-c2nnc(CCc3ccccc3)o2)c(Cl)c1` gave aSyn 5UTR act -155*.
For COC(=O)C(Cc1ccc(OC(=O)c2ccc(C(F)(F)F)cc2)cc1)N1Cc2ccccc2C1=O (stereo not given) the results were aSyn 5UTR act -137*.
For Oc1c(C=C2N=c3ccccc3=N2)sc(=S)n1-c1ccc(F)cc1 the results were aSyn 5UTR act -65*.
For CC(=O)C(C)Oc1ccc2c3c(c(=O)oc2c1)CCCC3 (stereo not given) the results were aSyn 5UTR act -79*.
For CCCCSc1nnc(-c2c[nH]c3ccccc23)n1C the results were aSyn 5UTR act -135*.
`COCc1ccc(C(=O)N(C)CC2CCCN(CCc3ccc(OC)cc3)C2)o1` (stereo not given) gave aSyn 5UTR act -123*.

Compound activity from PubChem BioAssay.
